Screening results deposited in PubChem by National Center for Advancing Translational Sciences (NCATS).
Shiga inhibitor: inhibitors of Shiga toxin in Vero cells; Vero cells, Shiga toxin protein synthesis inhibition reporter; inhibition, % at 38.7 µM; 290,000 compounds, 9.2% hits; AID 2315; in the data active = inhibition mostly above about 28%, no sharp cut-off; inactive = mostly below about 43%; note: 0% is about no effect
Vaccinia mCherry: inhibitors of vaccinia virus infection (mCherry reporter signal); 310,000 compounds, 0.63% hits; Vaccinia virus mCherry reporter infection, fluorescence; Potency, µM (doses to about 36.5 µM), inactives show at the highest dose activity change, negative = inhibition, actives largely listed as inhibitors; calls by dose curve; tested in A549 cells; note: potency is the fitted concentration of half-maximal effect; % is set by controls: 0 for no effect and ±100 for the full control effect; nearly all actives have a fitted effect of over 35% in size
Marburg entry inh: inhibitors of Marburg virus binding or cell entry; Marburg virus pseudotyped entry inhibition, cell reporter; Potency, µM (titrated, usually from 37.8 µM), for inactives: at the highest dose activity change, negative = inhibition, actives largely listed as inhibitors; 300,000 compounds, 1.8% hits; AID 540276; calls by dose curve; tested in HEK293 cells; note: potency is the fitted concentration of half-maximal effect; % is set by controls: 0 for no effect and ±100 for the full control effect
VACV Venus inh: vaccinia inhibition (Venus reporter) | Vaccinia virus Venus reporter expression, fluorescence | Potency, µM (series often up to 36.5 µM), for the others: at the highest dose activity change, negative = inhibition, usual class: inhibitors | 330,000 compounds, 0.46% hits; calls by dose curve; tested in A549 cells; note: potency is the fitted concentration of half-maximal effect; % is set by controls: 0 for no effect and ±100 for the full control effect; nearly all actives have a fitted effect of over 30% in size
Lassa entry inh: Lassa virus entry inhibition; Lassa virus pseudotype entry inhibition, cell reporter; Potency, µM (top dose mostly 37.9 µM), for the others: top-dose activity change, negative = inhibition, actives largely listed as inhibitors; 300,000 compounds, 1.2% hits; AID 540256; calls by dose curve; tested in HEK293 cells; note: potency is the fitted concentration of half-maximal effect; % is set by controls: 0 for no effect and ±100 for the full control effect; nearly all actives have a fitted effect of over 50% in size
Cycloheximide cs: affects cycloheximide protein synthesis inhibition readout, counter-screen | cell reporter, cycloheximide protein synthesis inhibition counterscreen | max response, % | 300,000 compounds, 12% hits; in the data active = max response mostly above about 13%, no sharp cut-off; inactive = mostly below about 14%; note: read at 38.3 µM for the half of the compounds with a filed dose; 0% is about no effect
Numbers without * were called inactive; i = inactive; ? = inconclusive; nt = not tested or not shown; + = active, no number; [ ] = dose if it differs, or a comment. This excerpt belongs to a sample that is enriched for hits.

SMILES	Shiga inhibitor	Vaccinia mCherry	Marburg entry inh	VACV Venus inh	Lassa entry inh	Cycloheximide cs
Cc1cccc(-c2noc(-c3ccccc3C(=O)NCc3ccco3)n2)c1	125	-12%	1%	3%	-28%	75*
Cc1c(C(=O)N2CCOCC2)oc2c1-c1nn(CC(=O)NCc3cccc(Cl)c3)cc1CC2	nt	-20%	nt	-16%	-30%[46.1 µM]	nt
COc1cc(/C=C2\CCC/C(=C\c3ccc(O)c(OC)c3)C2=O)ccc1O	76*	6.3µM*	?	?	?	42*
CC(C)Cn1c(SCC(=O)NCc2ccc(Cl)cc2)nnc1-c1cccc(S(=O)(=O)N2CCOCC2)c1	-14	i	?	-20%	-36%	1
COc1ccc(Nc2ncc3c(n2)CC(c2ccc(OC)cc2)CC3=O)cc1 (stereo not given)	4	-24%	?	-12%	?	-2
Cc1ccc(NC(=O)CCn2nnc3ccccc32)cc1	79*	-14%	?	-11%	24%	25*
Cn1cccc1/C=N/NC(=O)c1cc2ccccc2cc1O	67*	?	-21%[46.1 µM]	-12%	6%	21*
O=C(COc1ccccc1)Nc1cc(Cl)ccc1Cl	37*	nt	nt	nt	nt	18*
O=C(NCC1CCCO1)Nc1ccc(Cl)cc1 (stereo not given)	74*	nt	6%	-13%	16%	44*
O=C(COC(=O)c1ccco1)Nc1cccc(Br)c1	32	nt	3%	-7%	8%	-6
COc1cc(CNC2CCCC2)cc(Cl)c1OCc1ccc(F)cc1	-11	nt	?	?	?	-4
CCc1ccc(N2C(=O)NC(=O)/C(=C/c3cccn3CCOc3ccc(C)cc3)C2=O)cc1	-3	i	15%[46.1 µM]	-11%	2%[46.1 µM]	13*
CCOC(=O)CN1C(=O)[C@]2(OCCC=C[C@@H]2C)c2c(Br)cccc21	nt	nt	-20%[14.2 µM]	nt	nt	nt
CC(C)[C@@H](OCc1ccccc1)[C@H](C)C=NOC[C@@H](O)[C@H]1O[C@@H]2OC(C)(C)O[C@H]2[C@@H]1O	nt	nt	-5%[14.2 µM]	nt	0%[14.3 µM]	nt
CCCOc1ccc(C(=O)N2CCCc3ccccc32)cc1	19	nt	?	nt	?	15*
Cc1nc(CCNC(=O)c2ccccc2)cs1	17	-15%[1.46 µM]	4%	-16%	24%	17*
COc1ccc(S(=O)(=O)NCc2cccn2Cc2cccc(C)c2)cc1OC	nt	-11%	nt	-22%	7%[46.1 µM]	nt
CC(=O)CCC(=O)N1CCCC(CNC(=O)c2ccc(-c3ccccc3)cc2)C1 (stereo not given)	42*	nt	nt	nt	nt	21*
Cc1ccc2c(c1)-c1c(cnn1CC(=O)N1CCN(c3cc(C)ccc3C)CC1)CO2	nt	-21%	6%[46.1 µM]	-14%	nt	nt
CCCS(=O)(=O)N1CC(=O)N(c2ccccc2C)C(C)(C(=O)NC2CCCC2)C1 (stereo not given)	nt	-8%	nt	-3%	-4%[46.1 µM]	nt
COc1ccc2oc(C)c(C(=O)c3ccc(C)cc3)c2c1	36*	nt	nt	nt	nt	22*
CCOC(=O)C1NNN2C3CCCCC3C(N(CC)CC)NC12 (stereo not given)	nt	nt	18%[46.1 µM]	nt	nt	nt
Cc1ccsc1/C=N/N1CCN(c2ccccn2)CC1	55*	-20%	?	8%	15%[46.1 µM]	31*
COC(=O)c1cc(NC(=O)c2cc(-c3ccc(OC)cc3)oc2C(F)(F)F)ccc1N1CCOCC1	16	nt	nt	nt	nt	-2
CCOc1ccc(/C=N/Nc2ccccc2)cc1	47*	-10%	nt	-14%	nt	27*
SMILES	Shiga inhibitor	Vaccinia mCherry	Marburg entry inh	VACV Venus inh	Lassa entry inh	Cycloheximide cs
O=C(Nc1cccc(C(=O)O)c1)Nc1ccccc1Cl	98*	-1%	8.9µM*	-13%	4µM*	31*
Cc1nc2cc(-c3cccc(Cl)c3)nn2c(N2CCN(C(=O)c3ccco3)CC2)c1C	102*	nt	0%	nt	nt	28*
CC[N+]1(C)[C@@H]2CC[C@H]1CC(OC(=O)[C@H]1CCC(C(=O)OC3C[C@H]4CC[C@@H](C3)[N+]4(C)CC)(c3ccccc3)c3ccccc31)C2 (stereo not given in full)	nt	-17%	nt	-10%	nt	nt
CCOc1ccc(OCC(=O)N2CCOCC2)cc1	25	nt	9%[46.1 µM]	-1%	0%	14
O=C(NN=C1C[C@@H](O)[C@H](O)[C@H]2[C@@H]3C(=O)N(c4cccc(Oc5ccccc5)c4)C(=O)[C@@H]3CC[C@H]12)OCc1ccccc1	nt	nt	4%[14.2 µM]	nt	?	nt
CCc1ccc(N(CC(=O)Nc2ccc(OC)cc2OC)S(C)(=O)=O)cc1	55	nt	-7%	-10%	-10%	6
COc1ccc(CCC(=O)N2CCCC(Nc3ccc(C)c(C)c3)C2)cc1OC (stereo not given)	-7	?	nt	-5%[7.34 µM]	nt	23*
O=C(Nc1ccc2c(c1)OCO2)Nc1ccc(Br)cn1	83*	nt	-5%	nt	?	37*
Cc1cc(C)cc(NC(=O)Nc2cccs2)c1	nt	-14%	?	-21%	nt	nt
O=C(Nc1cccnc1)c1ccc(Cl)c(S(=O)(=O)N2CCOCC2)c1	-8	-8%	3%	4%	1%	-5
CC1CN(S(=O)(=O)c2cccc(C(=O)Nc3ccc4c(c3)CCC4)c2)CC(C)O1 (stereo not given)	28	?	11µM*	-24%	?	16
Cc1cc(C(=O)N/N=C/c2ccc[nH]2)no1	45	-7%	2%	-4%	28%	20
COc1ccc(-c2ccc3c(N)c(C(=O)Nc4cccc(C)c4)sc3n2)cc1	17	i	22%[46.1 µM]	-14%	19%[46.1 µM]	43*
CCOc1ccc(/C=C/C(=O)Nc2cccc(C(C)=O)c2)cc1	64*	-24%	-25%	-21%	0%	27*
Cc1ccc2nc(SCc3nc4ccccc4c(=O)[nH]3)[nH]c2c1	69*	-26%	?	-13%	?	27*
CC(C)Cc1nnc(NC(=O)CCC(=O)Nc2ccccc2)s1	8	-19%	-18%[46.1 µM]	-7%	-12%[46.1 µM]	-2
COc1ccc(NC2=C(NCCO)C(=O)c3ccccc3C2=O)cc1	81*	?	?	?	?	53*
O=C(Nc1ccc(OC(F)(F)F)cc1)c1ccc2nccnc2c1	79*	-5%	?	-19%	-22%[46.1 µM]	27*
Cc1ccc(C(C)C)c(OCCCN2C(=O)NC(C)(C)C2=O)c1	-9	nt	?	nt	12µM*	-4
[N-]=[N+]=NCCN1CCN(CCc2ccccc2)CCC1=O	6	i	nt	-1%	nt	-2
Cc1ccc(NC(=O)CN2C(=O)CCc3cc(S(=O)(=O)N4CCOCC4)ccc32)cc1F	nt	-8%	nt	1%	-10%[46.1 µM]	nt
COc1cc(OC)c2ccc(=O)oc2c1C(CC(=O)N1CCOCC1)c1ccc(N(C)C)cc1 (stereo not given)	-15	i	nt	-5%	nt	-4
C=CCOC(=O)NC(CC(=Nc1ccc(OC)cc1)C(=O)OC)c1ccccc1 (stereo not given)	nt	nt	5%[14.2 µM]	nt	nt	nt
CC(=O)c1ccc(-c2cccs2)s1	36*	-4%	13%[46.1 µM]	12%	16%[46.1 µM]	24*
Cc1ccc(/C=C/C(=O)OCC(=O)Nc2cccc(S(=O)(=O)N(C)C)c2)o1	17	-18%	?	-17%	-4%	14*
CCOc1c(Nc2ccc(C(C)C)cc2)c(=O)c1=O	35	nt	nt	nt	nt	12
CC(C)c1ccccc1NC(=O)COC(=O)c1c2c(nc3ccccc13)CCN(Cc1ccccc1)C2	-25	nt	?	nt	?	-4
CCC(=O)Nc1nc2ccc3sc(C)nc3c2s1	96*	-22%	?	-25%	-22%	50*
